Compounds with a hit are over-represented: about 14% of the library has one in this group of screens.
USP8 inh: human USP8 deubiquitinase inhibition; P40818; purified USP8, Ub-rhodamine cleavage fluorescence, 30 min; inhibition, % at 20 µM; actives 4.2% (n = 47,000)
USP17 block: inhibitors of human USP17 deubiquitinase; purified USP17, Ub-rhodamine cleavage fluorescence, 3 h; inhibition, % at 50 µM; actives 6.5% (n = 47,000); AID 1645855
Target sequence (A8MUK1 whole entry, looked up): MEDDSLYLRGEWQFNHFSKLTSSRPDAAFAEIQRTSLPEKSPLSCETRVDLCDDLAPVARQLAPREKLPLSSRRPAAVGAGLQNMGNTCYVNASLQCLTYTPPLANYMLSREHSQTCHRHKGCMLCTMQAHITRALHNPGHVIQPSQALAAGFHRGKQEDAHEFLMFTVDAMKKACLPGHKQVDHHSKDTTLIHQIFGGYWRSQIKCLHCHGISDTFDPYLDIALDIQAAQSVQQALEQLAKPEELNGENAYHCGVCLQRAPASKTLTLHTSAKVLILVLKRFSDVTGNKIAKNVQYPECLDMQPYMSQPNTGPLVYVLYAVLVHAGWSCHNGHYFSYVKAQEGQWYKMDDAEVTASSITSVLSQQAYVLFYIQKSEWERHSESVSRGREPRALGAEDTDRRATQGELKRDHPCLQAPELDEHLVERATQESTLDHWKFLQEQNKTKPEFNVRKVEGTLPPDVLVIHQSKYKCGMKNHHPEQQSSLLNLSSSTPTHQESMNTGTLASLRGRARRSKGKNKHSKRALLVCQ
USP30 inh: inhibitors of human USP30 deubiquitinase; inhibition, % at 25 µM; purified USP30, Ub-rhodamine cleavage fluorescence; actives 5.3% (n = 47,000); AID 1645860; Q70CQ3
USP28 block: inhibitors of human USP28 deubiquitinase; Q96RU2; actives 3% (n = 47,000); purified USP28, Ub-rhodamine cleavage fluorescence, 30 min; inhibition, % at 25 µM
An asterisk follows results filed as active; . = no result shown. No stated cut-off is given here; in the data, active means inhibition above about 30%; inactive means the rest.

SMILES | USP8 inh | USP17 block | USP30 inh | USP28 block
CC(=O)N1CC2(CCN(C(=O)c3cccnc3)CC2)C2(CCN(C)C2=O)C1 (stereo not given) | -10 | 0 | 13 | 4
CCN1CCSc2ccc(C(=O)Nc3ccc(C)cc3)cc21 | 2 | -9 | -38 | 2
COc1ccc(-n2nnc(-c3nc(-c4ccccc4F)no3)c2N)cc1 | 1 | 52* | . | .
O=C(C1CCC1)N1CCCCC1c1nnc(-c2nccc3ccccc23)o1 (stereo not given) | 8 | 15 | 18 | 10
Cc1nc(-c2ncc[nH]2)cc(C2CCCN2Cc2cscn2)n1 (stereo not given) | -11 | -15 | -33 | -12
Cc1cc(NCC2CC2)n2nc(Nc3cc(Cl)ccc3C)nc2n1 | 0 | 71* | 31* | 11
CC(C)CN1C[C@H]2C[C@H](C(=O)N3CCOCC3)[C@@H](C1)O2 | -2 | 6 | 13 | 5
Cc1ccc(-c2c3c4n(c(-c5ccc(Cl)cc5)cn4c2C(=O)NC2CCCCC2)CCCC3)cc1 | 26 | -9 | -99 | -12
COc1cc2c(cc1OC)CN(CC(=O)Nc1cc([N+](=O)[O-])ccc1Cl)CC2 | -120 | -18 | -19 | -11
O=c1c2c(-c3ccc(Cl)cc3)csc2ncn1CCc1ccccc1 | -14 | -27 | -151 | -25
COCCn1cnc(-c2nc(C(=O)Nc3cccc(O)c3)c3ccccn23)c1 | -18 | -27 | -25 | -9
COc1ccc(CCN2CCOc3nc4c(OC)ccc(OC)c4cc3C2)cc1OC | 11 | 7 | 26 | 17
Cc1ccc(N2CC(c3nc4ccccc4n3CCCCOc3ccccc3)CC2=O)cc1 (stereo not given) | 5 | 17 | 52* | 22
COc1ccc(S(=O)(=O)N2CCc3ccccc32)cc1C(=O)Nc1ccc2[nH]c(=O)[nH]c2c1 | 73* | 27 | 87* | 37*
O=C(c1ccccc1F)N1CCC(c2[nH]nc3nccnc23)CC1 | 1 | 17 | 35* | 19
CCc1cc2c3c([nH]c2cc1S(=O)(=O)Nc1ccc(OC)c(Cl)c1)CCCC3=O | -62 | -19 | -65 | -3
Cc1cccc(C)c1NC(=O)C(C)n1c(C)nc2onc(C)c2c1=O (stereo not given) | 8 | . | 43* | 0
COc1ccc(S(=O)(=O)NC2CCc3ccccc32)cc1OC (stereo not given) | 0 | 9 | 6 | -2
CC(C)n1cnc(-c2nc(C(=O)NCC3CCCO3)c3ccccn23)c1 (stereo not given) | -173 | -136 | -324 | -89
CCCN(CCC)C(=O)Cn1c(=O)n(Cc2ccc(C(=O)NCc3ccco3)cc2)c(=O)c2ccccc21 | 20 | 2 | 0 | 7
O=C(Nc1cccc(N2CCCS2(=O)=O)c1)c1cccc(C(F)(F)F)c1 | 0 | -14 | -19 | -5
COc1ccc(NC(=O)c2c(NC(=O)Cc3ccccc3)sc3c2CCC(C)C3)cc1 (stereo not given) | -17 | -4 | -34 | 2
COc1ccc(/C=C/C(=O)Nc2cc(C)ccn2)cc1 | -3 | 13 | 29 | 46*
COc1ccc(CNC(=O)CSc2nc3nc(C)ccc3o2)cc1 | -33 | 52* | 11 | 13
Cc1ccc(NC(=O)COc2ccccc2C#N)cc1 | 1 | 16 | 7 | -1
SMILES | USP8 inh | USP17 block | USP30 inh | USP28 block
N#Cc1c(N)nc2c(c1N)C(c1ccccc1)CO2 (stereo not given) | 0 | 44* | 58* | 18
COc1ccccc1CNC(=O)c1cc(OCc2ccccc2)nc2ccccc12 | -5 | 57* | . | .
Cc1cc(C(F)(F)F)n2nc(C3CCN(C(=O)c4cnn(C)c4C)C3)cc2n1 (stereo not given) | 92* | 50* | -44 | -18
CC(=O)c1sc(NS(=O)(=O)c2ccc(C)cc2)nc1-c1ccccc1 | 9 | 21 | 19 | 15
Cc1nn(C)cc1S(=O)(=O)N1C[C@@H]2CC[C@H](Oc3ccc(F)cc3)[C@@H]2C1 | -76 | 13 | 7 | 16
CCOC(=O)C1=C(CN2CCN(c3ccc(F)cc3)CC2)NC(=O)NC1c1ccc(OC)cc1 (stereo not given) | -4 | 36* | 34* | -2
CCCCC/C=C/C=C/C=C/c1c(O)ccc(O)c1C=O | 4 | 5 | 15 | 1
Cc1ccc(CNS(=O)(=O)c2cc3[nH]c4c(c3cc2C)C(=O)CCC4)cc1 | 8 | -22 | -29 | 44*
c1ccc(CN2CCC(Nc3ncnc4sc5c(c34)CCC5)CC2)cc1 | 11 | -8 | -89 | -25
CNc1nccnc1C1CN(C(=O)c2c(C(C)C)noc2C)CCO1 (stereo not given) | 32* | 6 | 10 | 0
COC(=O)c1ccc(OC(=O)C(NS(=O)(=O)c2ccc3c(c2)OCCO3)C(C)C)cc1 (stereo not given) | -30 | 0 | -60 | 5
Cc1cc(NCC(=O)Nc2ccc(Cl)cc2)n2nc(-c3cccnc3)nc2n1 | 27 | 12 | 38* | 22
Cc1cc(C)c(NC(=O)Cc2sc(Nc3ccc(C)c(C)c3)nc2O)c(C)c1 | 67* | 3 | -3 | 9
CC(C)C(=O)N(Cc1ccc(-c2ccc(F)cc2)o1)C1CCS(=O)(=O)C1 (stereo not given) | 0 | -6 | -31 | -5
O=C(Cn1c(=O)n(-c2ccc(CC(=O)NC3CCCC3)cc2)c(=O)c2ccccc21)Nc1ccccc1[N+](=O)[O-] | 80* | 21 | 16 | 14
O=C(Nc1cccc(Cl)c1)c1cc(-c2cccnc2)n[nH]1 | 83* | 83* | 47* | 55*
O=C1c2ccccc2NC(c2ccc(O)cc2)N1Cc1ccc2c(c1)OCO2 (stereo not given) | 10 | 3 | -1 | 15
CCN(c1ccc(NC(=O)CSc2nccc(=O)[nH]2)cc1)C(C)C | 59* | 12 | -12 | -3
CCCCc1noc(CN2CCC(C3CCCCCN3C(=O)C3CCOCC3)CC2)n1 (stereo not given) | -82 | -50 | -42 | -28
CCOC(=O)c1noc2ncnc(N3CCc4ccccc43)c12 | -13 | 8 | -1 | -2
Cc1cc(C)cc(NC(=O)CN2C(=O)CC(c3ccccc3)Sc3ccccc32)c1 (stereo not given) | 19 | 27 | 57* | 33*
COc1ccc(-c2csc(C)n2)cc1S(=O)(=O)N1CCC(C)CC1 | -7 | 2 | -80 | 0
CC(=O)COc1ccc2c(c1C)OC(C)(C)CC2=O | 3 | -4 | 18 | 3
COCCn1cc(CN2CCC(O)(c3ccccc3F)CC2)c2ccccc21 | 32* | 9 | 35* | 26
Cc1ccc(C2CC(=O)c3cnc(NC(=O)c4ccc(Cl)cc4)nc3C2)cc1 (stereo not given) | 10 | 16 | 43* | 10
CCC(=O)Nc1nc2cc(NC(=O)Nc3ccc(C)cc3)ccc2s1 | 47* | 22 | 42* | 15
COc1cc2ncc(S(=O)(=O)c3ccc(C)cc3)c(Nc3ccc(F)cc3)c2cc1OC | -185 | -31 | -6 | 47*
FC(F)(F)c1cccc(C2N=C(c3ccccc3)SC(c3ccccc3)=N2)c1 | 0 | 27 | . | .
COc1cnc(CSc2ccc(F)cc2)cc1OCC(=O)Nc1ccccc1F | 13 | 41* | 43* | 7
